In PubChem BioAssay (Tox21) one finds Potency data, which are given here for seven molecules.

Inconclusive results are not listed. Activity calls are given as the source filed them. Unless noted, calls follow the shape of the full dose curve.

Assay [1] in a line: Nuclear factor erythroid 2-related factor 2/antioxidant responsive element (Nrf2/ARE) small molecule agonists: luciferase reporter gene qHTS assay in human keratinocytes (AID 1919969; also: nearly all actives have a fitted effect of over 35% in size; also: potency is read from the fitted curve at half-maximal effect). (In general: Reporter assays use an easily measured gene product as a stand-in for the process of interest.)
In assay [2] the target is Gonadotropin-releasing hormone receptor (Homo sapiens) (UniProt P30968). The experiment in a line: Human gonadotropin-releasing hormone receptor (GnRHR) small molecule agonists, calcium flux assay in GnRHR-HEK293 cells (AID 1920063). Also: nearly all actives have a fitted effect of over 35% in size. The essentials: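 Tox21-format agonist screen using human GnRHR-expressing HEK293 cells and a fluorescent calcium dye; kinetic 3-min fluorescence reading after compound addition, 15-point concentration series run in triplicate.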
(In general: A change in cytosolic calcium serves as a functional read-out for many receptors and channels.)

For assay [3], the target named is KiSS-1 receptor (Homo sapiens) (UniProt Q969F8). The experiment in a line: Human kisspeptin (KISS1R) small molecule agonists, calcium flux assay in KISS1R-HEK293 cells (AID 1920064; active = well fitted activation curve with a large enough effect in the repeat runs). The essentials: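 Intracellular calcium mobilization in KISS1R-HEK293 cells was recorded by fluorescence (Ex/Em 480/540) for 3 min following compound addition to cells pre-loaded 1 h with calcium dye.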

Assay [4] can be described thus: G protein-coupled receptor (GPCR) small molecule agonists, calcium flux assay: HEK293 wild type cell line counter screen (AID 1920065). The procedure, abridged: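 In this agonist-mode screen, ATP is the positive control and DMSO the vehicle. Cells grow 18 h before a 1 h dye incubation at 37 C; signal is taken at Ex/Em 480/540 over 3 min.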
Assay [5] is described as follows: p53 small molecule agonists, cell-based qHTS assay with human liver microsomes (AID 1963577).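 Also: p53 response element beta-lactamase reporter cells with liver microsomes plus NADPH.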 The procedure, abridged: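 16 h, 37 C exposure of p53RE-bla cells to compounds with human liver microsomes and NADPH (0.5 mg/mL final each); detection via LiveBLAzer mixture, 2 h dark at room temperature.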
Assay [6] can be described thus: p53 small molecule agonists, cell-based qHTS assay with rat liver microsomes (AID 1963578). The essentials: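 With rat liver microsomes and NADPH present (0.5 mg/mL final each), p53RE-bla cells are treated with compound for 16 h at 37 C. LiveBLAzer detection mixture is then applied for 2 h at room temperature in the dark.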
Assay [7] is described as follows: p53 small molecule agonists, cell-based qHTS assay with human liver microsomes: qHTS cell viability counter screen (AID 1963579). Also: nearly all actives have a fitted effect of over 45% in size. The essentials: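 In this multiplexed counter screen, the reporter plates were subsequently treated with CellTiter-Glo so that cell viability, reflected by luminescence, could be recorded for p53RE-bla cells dosed 16 h with compounds under microsomal activation (HLM and NADPH).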
For orientation: Quantitative high-throughput screening tests each substance at several concentrations.

Assay [8] in a line: p53 small molecule agonists, cell-based qHTS assay with rat liver microsomes: qHTS cell viability counter screen (AID 1963580). Also: nearly all actives have a fitted effect of over 45% in size. The essentials: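 Intracellular ATP, by CellTiter-Glo luminescence, defines viability. HCT-116 p53RE-bla cells, 4,000 per well, were compound-treated in the presence of rat liver microsomes and NADPH for 16 h at 37 C.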
Assay [9] can be described thus: p53 small molecule agonists, cell-based qHTS assay: qHTS cell viability counter screen (AID 1963581). Also: nearly all actives have a fitted effect of over 45% in size. The procedure, abridged:
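Compounds are pinned onto HCT-116 p53RE-bla cells and left 16 h at 37 C. Following the reporter FRET read, ATP is quantified by CellTiter-Glo luminescence after 30 min at room temperature.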

Assay [10] in a line: p53 small molecule agonists, cell-based qHTS assay (AID 1963582; active = well fitted activation curve with a large enough effect in the signal ratio in the repeat runs, not every such curve was filed as active; the % refers to the signal ratio). The essentials:
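Agonist activity was scored from beta-lactamase FRET fluorescence in p53RE-bla cells treated 16 h at 37 C with compounds in DMSO, substrate incubation being 2 h at room temperature.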

Assay [11] deals with 5-hydroxytryptamine receptor 2A (Homo sapiens) (UniProt P28223). Description: 5-hydroxytryptamine receptor 2A (HTR2A) small molecule antagonists, cell-based qHTS assay (AID 1963586). Also: nearly all actives have a fitted effect of over 45% in size. The essentials:
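Antagonist-mode intracellular calcium assay: DOI (4 nM) added after 5 min compound pre-incubation at room temperature to dye-loaded HTR2A-CHO cells. Fluorescence followed for 3 min, sampled every second.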

For assay [12] the target is unchanged. The experiment in a line: 5-hydroxytryptamine receptor 2A (HTR2A) small molecule agonists, cell-based qHTS assay (AID 1963587). Also: nearly all actives have a fitted effect of over 30% in size. The essentials:
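Kinetic calcium-flux fluorescence (2 min, 1 sec intervals) after compound addition in agonist mode. HTR2A-CHO cells were cultured 18 h, then dye-loaded 1 h at 37 C.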

Assay [13] deals with Muscarinic acetylcholine receptor M1 (Homo sapiens) (UniProt P11229). The experiment in a line: Cholinergic receptor muscarinic 1 (CHRM1) small molecule antagonists, cell-based qHTS assay (AID 1963588). Also: nearly all actives have a fitted effect of over 40% in size. The essentials:
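CHRM1-CHO calcium-flux assay, antagonist mode. Cells were seeded 18 h, dye-loaded 1 h at 37 C and given compound for 5 min at RT, then acetylcholine was added at 50nM. FDSS fluorescence was read 3 min; 15 concentrations, three runs.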

For assay [14] the target is unchanged. The experiment in a line: Cholinergic receptor muscarinic 1 (CHRM1) small molecule agonists, cell-based qHTS assay (AID 1963589). Also: nearly all actives have a fitted effect of over 35% in size. The essentials:
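Stable CHRM1-CHO cells (human receptor) were incubated 18 h, dye-loaded for 1 h at 37 C and exposed to test compounds for agonist activity, with calcium-dependent fluorescence followed kinetically.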

The nature of assay [15]: cAMP Responsive Elements (CRE) small molecule agonists, cell-based qHTS assay (AID 1963590). The essentials: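 FRET-based beta-lactamase readout (LiveBLAzer B/G, 2 h RT) quantified CRE activation in HEK 293T CRE-bla cells after 3 h treatment with DMSO-dissolved compounds.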
The nature of assay [16]: cAMP Responsive Elements (CRE) small molecule antagonists, cell-based qHTS assay (AID 1963591; active = well fitted inhibition curve with a large enough effect in the signal ratio in the repeat runs, not every such curve was filed as active; the % refers to the signal ratio). The essentials: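 qHTS in CRE-bla HEK 293T cells: compound in DMSO, then 0.25 uM NKH477 (final), 3 h at 37 °C/5% CO2; beta-lactamase FRET read-out after 2 h substrate incubation.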
In assay [17] the target is D(2) dopamine receptor (Homo sapiens) (UniProt P14416). The experiment in a line: Dopamine D2 receptor (DRD2) small molecule agonists, cell-based qHTS assay (AID 1963594). Also: nearly all actives have a fitted effect of over 35% in size. The essentials: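 cAMP accumulation in DRD2-HEK293 cells measured by HTRF after 1 h detection; compounds added 10 min before NKH477 (200nM […]) forskolin-analogue stimulation, 30 min at room temperature, with Ro20-1724 present at 0.1 mM final.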

For assay [18] the target is unchanged. The experiment in a line: Dopamine D2 receptor (DRD2) small molecule antagonists, cell-based qHTS assay (AID 1963595; active = well fitted inhibition curve with a large enough effect in the signal ratio in the repeat runs, with a control signal flat; the % refers to the signal ratio). The essentials: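 DRD2-HEK293; 0.1 mM Ro20-1724; cpd 10 min RT; NKH477 200 nM + quinpirole 12 nM, 30 min RT; HTRF cAMP (cAMP-d2/anti-cAMP cryptate), 665/620 nm ratio after 1 h.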
In assay [19] the target is Beta-2 adrenergic receptor (Homo sapiens) (UniProt P07550). The experiment in a line: Adrenergic beta2 receptor (ADRB2) small molecule antagonists, cell-based qHTS assay (AID 1963592). Also: series mostly up to about 92 µM; nearly all actives have a fitted effect of over 50% in size. The essentials:
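Cells (CHO, stable ADRB2 overexpression) incubated 18-20hr at 37C; compounds added from DMSO; agonist mix (1nM isoproterenol, 100uM IBMX, 25uM Ro-20-1724) added; 0.5hr RT; d2-cAMP and anti-cAMP-cryptate added; 1hr RT; 665/615 nm read.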

Assay [20] shares this target. The experiment in a line: Adrenergic beta2 receptor (ADRB2) small molecule agonists, cell-based qHTS assay (AID 1963593).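 Also: CHO cells stably overexpressing human ADRB2.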 The essentials: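 CHO cells stably over-expressing ADRB2 were plated overnight at 37C, then dosed with compounds plus a stimulation mix containing 100uM IBMX and 25uM Ro-20-1724 for 0.5hr at room temperature. cAMP was measured by HTRF competition, 1hr.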

Chain of Muscarinic acetylcholine receptor M1 (Homo sapiens) (P11229 whole entry, looked up): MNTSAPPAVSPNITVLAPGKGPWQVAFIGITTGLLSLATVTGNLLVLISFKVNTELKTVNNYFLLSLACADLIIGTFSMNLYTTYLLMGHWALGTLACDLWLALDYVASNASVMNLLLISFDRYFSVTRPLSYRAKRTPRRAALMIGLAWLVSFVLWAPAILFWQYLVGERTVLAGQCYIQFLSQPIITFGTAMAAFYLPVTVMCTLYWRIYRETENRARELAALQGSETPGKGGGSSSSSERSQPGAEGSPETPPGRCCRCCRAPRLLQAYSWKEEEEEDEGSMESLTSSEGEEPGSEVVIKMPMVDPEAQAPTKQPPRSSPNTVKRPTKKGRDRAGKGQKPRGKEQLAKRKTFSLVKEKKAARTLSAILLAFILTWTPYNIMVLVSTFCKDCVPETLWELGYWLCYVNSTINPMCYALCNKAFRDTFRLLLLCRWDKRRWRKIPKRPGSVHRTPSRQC
Chain of Gonadotropin-releasing hormone receptor (Homo sapiens) (P30968 whole entry, looked up): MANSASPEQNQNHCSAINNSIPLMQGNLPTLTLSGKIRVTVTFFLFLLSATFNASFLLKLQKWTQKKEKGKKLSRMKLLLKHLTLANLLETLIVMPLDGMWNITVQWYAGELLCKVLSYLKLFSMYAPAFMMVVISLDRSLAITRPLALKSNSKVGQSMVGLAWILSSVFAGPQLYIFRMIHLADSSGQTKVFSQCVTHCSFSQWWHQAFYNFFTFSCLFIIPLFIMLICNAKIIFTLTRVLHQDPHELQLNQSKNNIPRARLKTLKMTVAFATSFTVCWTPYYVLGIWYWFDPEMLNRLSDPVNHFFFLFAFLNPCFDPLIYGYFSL
Chain of 5-hydroxytryptamine receptor 2A (Homo sapiens) (P28223 whole entry, looked up): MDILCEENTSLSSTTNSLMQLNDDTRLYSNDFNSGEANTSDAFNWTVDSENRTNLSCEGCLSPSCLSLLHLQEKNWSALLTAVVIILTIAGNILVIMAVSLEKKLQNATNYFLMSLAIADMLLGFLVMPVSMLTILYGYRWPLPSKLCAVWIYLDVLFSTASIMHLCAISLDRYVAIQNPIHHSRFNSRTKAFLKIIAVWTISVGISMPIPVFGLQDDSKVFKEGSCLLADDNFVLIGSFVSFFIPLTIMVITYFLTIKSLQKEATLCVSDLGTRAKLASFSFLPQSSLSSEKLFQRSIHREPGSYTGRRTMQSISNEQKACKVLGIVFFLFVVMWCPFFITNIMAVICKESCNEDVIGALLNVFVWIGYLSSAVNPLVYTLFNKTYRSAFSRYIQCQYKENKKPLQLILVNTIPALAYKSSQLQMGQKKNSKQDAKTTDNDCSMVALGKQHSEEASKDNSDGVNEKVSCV
Chain of Beta-2 adrenergic receptor (Homo sapiens) (P07550 whole entry, looked up): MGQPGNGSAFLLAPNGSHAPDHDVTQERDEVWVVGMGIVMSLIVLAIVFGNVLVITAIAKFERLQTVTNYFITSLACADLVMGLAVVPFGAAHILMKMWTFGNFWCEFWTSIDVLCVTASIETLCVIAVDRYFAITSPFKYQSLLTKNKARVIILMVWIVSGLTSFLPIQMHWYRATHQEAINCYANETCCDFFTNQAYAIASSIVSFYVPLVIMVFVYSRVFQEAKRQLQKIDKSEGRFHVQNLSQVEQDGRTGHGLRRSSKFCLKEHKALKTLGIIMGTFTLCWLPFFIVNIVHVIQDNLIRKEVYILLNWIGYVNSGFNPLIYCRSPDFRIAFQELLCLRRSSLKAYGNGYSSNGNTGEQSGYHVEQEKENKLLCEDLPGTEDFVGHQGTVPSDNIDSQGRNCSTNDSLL
Chain of D(2) dopamine receptor (Homo sapiens) (P14416 whole entry, looked up): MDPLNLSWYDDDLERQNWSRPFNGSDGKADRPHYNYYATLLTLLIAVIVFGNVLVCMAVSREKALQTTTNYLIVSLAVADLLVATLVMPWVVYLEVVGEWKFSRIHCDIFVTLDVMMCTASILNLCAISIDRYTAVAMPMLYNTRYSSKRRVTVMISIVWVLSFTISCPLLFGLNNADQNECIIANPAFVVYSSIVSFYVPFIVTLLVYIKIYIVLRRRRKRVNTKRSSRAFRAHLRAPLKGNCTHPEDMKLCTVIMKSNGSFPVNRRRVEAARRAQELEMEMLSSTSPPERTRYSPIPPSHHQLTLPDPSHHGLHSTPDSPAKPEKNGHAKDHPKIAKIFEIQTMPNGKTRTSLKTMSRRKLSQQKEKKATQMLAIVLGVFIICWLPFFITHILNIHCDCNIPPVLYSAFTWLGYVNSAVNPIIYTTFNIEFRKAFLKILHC
Chain of KiSS-1 receptor (Homo sapiens) (Q969F8 whole entry, looked up): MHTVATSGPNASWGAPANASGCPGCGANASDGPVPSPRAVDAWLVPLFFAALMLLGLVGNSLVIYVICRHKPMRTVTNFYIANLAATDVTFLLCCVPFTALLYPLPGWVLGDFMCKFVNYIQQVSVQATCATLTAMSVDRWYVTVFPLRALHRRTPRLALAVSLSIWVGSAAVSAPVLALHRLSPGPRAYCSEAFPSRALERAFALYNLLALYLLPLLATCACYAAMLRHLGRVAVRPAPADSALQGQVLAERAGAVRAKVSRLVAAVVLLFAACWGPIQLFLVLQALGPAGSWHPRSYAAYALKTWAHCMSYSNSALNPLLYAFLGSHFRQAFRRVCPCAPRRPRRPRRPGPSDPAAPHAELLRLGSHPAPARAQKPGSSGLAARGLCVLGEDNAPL

`CCCCCC1CCCC(=O)O1` (stereo unspecified): the Potency entry in assay [1], in assay [2], in [3], in assay [4], in assay [5] and in assay [6] was “inactive” throughout. Besides, the Potency result in assay [7], in assay [8], in [9], in assay [10], in [11] and in assay [12] was “inactive” each time. For the same molecule, the Potency result in assay [13], in [14], in assay [15], in assay [16], in [17] and in assay [18] was “inactive” throughout.
`C=CC(=O)NC(C)C`: the Potency result in assay [1], in assay [2], in [3], in assay [4], in assay [5] and in assay [6] was “inactive” each time. Besides, the Potency entry in assay [7], in [8], in assay [9], in assay [10], in assay [11] and in [12] was “inactive” in each case. Besides, the Potency entry in assay [13], in [14], in [15], in assay [19], in [20] and in assay [17] was “inactive” throughout. Moreover, the Potency entry in assay [18] is “inactive”.
Consider `CCC(CC)C(C)CCOC(C)=O` (stereo unspecified), for which the Potency entry in assay [1], in [2], in [3], in assay [4], in [5] and in assay [6] was “inactive” each time. The Potency entry in assay [7], in assay [8], in assay [9], in [10], in assay [11] and in [12] was “inactive” in each case. The Potency result in assay [13], in assay [15], in [16], in assay [19], in [20] and in assay [17] was “inactive” throughout. Moreover, the Potency entry in assay [18] is “inactive”.
On to `CN1[C@@H]2CC[C@H]1CC(NC(=O)n1c(=O)[nH]c3ccccc31)C2` (stereo partly specified), for which the Potency entry in assay [1], in assay [2], in assay [3], in assay [4], in assay [5] and in assay [6] was “inactive” each time. Also, the Potency result in assay [7], in assay [8], in [9], in assay [10], in assay [11] and in [12] was “inactive” throughout. The Potency entry in [13], in assay [14], in assay [15], in [16], in [19] and in assay [20] was “inactive” each time. Moreover, the Potency result in assay [17] and in [18] was “inactive” throughout.
As for `CN(C)CCCNCCC#N`, the Potency result in [1], in assay [2], in [3], in assay [4], in assay [5] and in [6] was “inactive” each time. Further, the Potency result in assay [7], in assay [8], in [9], in assay [10], in assay [11] and in assay [12] was “inactive” in each case. For the same molecule, the Potency result in assay [13], in assay [14], in [15], in [16], in assay [19] and in assay [17] was “inactive” each time. Besides, in [18], the Potency entry is “inactive”.
Take `O=C1c2cccc(O)c2C(=O)c2c(O)cccc21`: the Potency in assay [1] is 27.6 µM (active). In addition, the Potency result in assay [2], in assay [3], in assay [4], in [5], in [6] and in assay [7] was “inactive” in each case. Also, the Potency result in assay [8], in assay [9], in [10], in assay [11], in assay [13] and in [14] was “inactive” each time. The Potency result in assay [15], in assay [19], in assay [20], in assay [17] and in assay [18] was “inactive” in each case.
For `CC(c1cc2ccccc2s1)N(O)C(N)=O` (stereo unspecified), the Potency result in assay [1], in assay [2], in assay [3], in [4], in assay [7] and in assay [8] was “inactive” each time. Besides, the Potency entry in assay [9], in assay [15], in assay [16], in assay [19], in assay [20] and in assay [17] was “inactive” throughout. Besides, in assay [18], the Potency entry is “inactive”.
